Test results as given in PubChem BioAssay AID651597 (National Center for Advancing Translational Sciences (NCATS), 2012).
Out of some 1,100 compounds screened, about 390 (35%) were called active. Not shown: some 30% with an inconclusive outcome. Some of the results follow. Values without a mark were called inactive. The call rests on the fitted dose curve; in most records, active means well fitted inhibition curve with a large enough effect; inconclusive means small, poorly fitted or top-dose-only effect; inactive means flat fitted curve, though single readings scatter.
Further: nearly all actives have a fitted effect of over 65% in size.
On the % scale 0 is the no-effect control and ±100 the full control effect; potency means the concentration at half of the fitted maximal effect.

The compounds below were run against Luciferin 4-monooxygenase (Photinus pyralis) (UniProt P08659) (assay: qHTS of Nrf2 Activators: Hit Validation in Secondary FLuc Assay). Settings: firefly luciferase inhibition counter-screen, luminescence; series mostly up to 57.5 µM; activity, negative = inhibition: at the top concentration.
From the text: Many diseases have some form of oxidative stress injury and ties to inflammation, causing a host of problems for the patient. The antioxidant response element (ARE) plays an important role in alleviating the harmful effects of oxidative stress. The antioxidant response element (ARE) is a transcriptional regulatory element involved in the activation of genes coding for a number of antioxidant proteins and detoxifying enzymes. These enzymes work in concert to protect tissues from oxidative insults and chemical toxicities in human hepatocytes and immune cells. The protective effects of ARE activation are primarily triggered through Nrf2 (NF-E2-related factor) binding to and activating AREs. It is known that Nrf2 controls the production of over 250 antioxidant and detoxification proteins (Hu et al., 2006), thereby protecting tissues by increasing cellular antioxidant content and suppressing inflammatory signaling pathways. The transcription factor Nrf2 is a central link between oxidative chemicals, such as phenolic antioxidants and electrophilic compounds, and the activation of ARE. Nrf2 levels are constitutively low as a consequence of its interaction with Keap1, which targets its degradation (Zipper and Mulcahy, 2002). Electrophiles react with key cysteine residues in Keap1, releasing Nrf2 and allowing its translocation to the nucleus. Once within the nucleus, Nrf2 complexes with coactivators such as p300, and binds to the AREs to induce gene transcription of cytoprotective enzymes, resulting in the prevention of toxicity. Activation of Nrf2 protects tissues by increasing cellular antioxidant content and suppressing inflammatory signaling pathways. Identifying novel and potent Nrf2 activators by using the AREc32 cell line to detect ARE activation by small molecules will lead to the identification and development of probes to study protective pathways in multiple tissues. These specific probes are essential to study the ARE pathway, and eventually to determine whether this pathway does activate genes that could protect against a host of diseases, including cardiovascular diseases, obesity, diabetes, Alzheimer's, and Parkinson's disease.
This project's aim is to identify novel and potent Nrf2 activators by using the AREc32 cell line to detect ARE activation by small molecules, which will lead to the identification and development of probes to study the ARE pathway. In this counter assay, we aim to identify false positive as identified from this primary assay using an FLuc assay with an inhibiting read-out.
NIH Chemical Genomics Center [NCGC]
NIH Molecular Libraries Probe Centers Network [MLPCN]
Assay Submitter (PI): Curtis Klaassen, University of Kansas Medical Center
Assess whether an activator in the primary assay potentially causes such activation by inhibitor-induced stabilization of the firefly luciferase reporter enzyme by determining whether it inhibits firefly luciferase in the presence of Km concentrations of its substrates (ATP and D-luciferin).
For O=C(Nc1cnc2ccccc2c1)c1ccco1, the Potency was 1.35 µM (active).
For CCOC(=O)c1cnc(-c2ccccc2)nc1-c1ccccc1, the “activity, negative = inhibition” value was -24.4%.
CCCNC(=O)c1ccc(S(=O)(=O)c2ccc(OC)cc2)c([N+](=O)[O-])c1 was tested, and the “activity, negative = inhibition” value was -1.58%.
COc1ccc(Cl)cc1NC(=O)CCS(=O)(=O)c1cccc2nonc12 was tested, and the “activity, negative = inhibition” value was -0.0594%.
With O=C(Nc1ccc(Cl)cn1)c1cnn2cccnc12 the Potency was 2.39 µM (active).
With COC(=O)c1ccc2nc(-c3cccc(Br)c3)c(CC3CCCCC3)n2c1 the “activity, negative = inhibition” value was -30%.
CN(C)c1oc(/C=C/c2ccccc2)nc1C#N was tested, and the Potency was 8.49 µM (active).
In the case of O=C(Oc1ccccc1/C=C\C(=O)c1cc2ccccc2o1)c1ccccc1, the Potency is reported as 1.07 µM (active).
COc1cc2c(cc1NC(=O)c1ccccc1F)CCCC2 was tested, and the Potency was 8.49 µM (active).
For Cc1ccc(N=C/C(C(=O)C(F)(F)F)=C(\O)c2ccco2)cc1Cl, the Potency was 3.01 µM (active).
In the case of O=C(NC1CCCCC1)N(c1ccccc1)c1nnc(-c2cccc([N+](=O)[O-])c2)s1, the Potency is reported as 16.9 µM (active).
With Cc1ccc2nc(N(CCN(C)C)C(=O)/C=C/c3cccs3)sc2c1 the “activity, negative = inhibition” value was -22.7%.
For O=C(Nc1cccnc1)C1(F)C(F)(F)C(F)(F)C(F)(F)C(F)(F)C1(F)F, the “activity, negative = inhibition” value was -3.88%.
O=C(/C(C=Nc1ccc(F)cc1)=C(/O)c1ccco1)C(F)(F)F was tested, and the Potency was 10.7 µM (active).
In the case of O=C(/C=C/c1ccco1)Nc1cccc(S(=O)(=O)N2CCOCC2)c1, the Potency is reported as 13.5 µM (active).
With O=C(Nc1nnc(-c2ccccc2F)s1)Nc1ccccc1F the “activity, negative = inhibition” value was -21.5%.
For O=C(/C=C/c1ccco1)NC(=S)Nc1ccccc1N1CCCC1, the “activity, negative = inhibition” value was -27.1%.
COc1cc(C=C(c2nc3ccccc3s2)c2nc3ccccc3s2)ccc1O was tested, and the Potency was 12 µM (active).
In the case of CCc1nc(N)c(C#N)c(-c2ccco2)c1C, the “activity, negative = inhibition” value is reported as -17.2%.
CCOC(=O)N1CCc2c(sc3c2C(=O)NC(c2ccccc2)N3)C1 (stereo not given) was tested, and the Potency was 6.75 µM (active).
For Cn1c(N)c(C(=O)COC(=O)c2nc(Cl)ccc2Cl)c(=O)n(C)c1=O, the “activity, negative = inhibition” value was -3.17%.
O=C(N=Nc1c(O)[nH]c2ccccc12)c1ccco1 was tested, and the Potency was 3.01 µM (active).
Cc1ccc(C)c(NC(=O)COC(=O)c2cc(=O)c3ccccc3o2)c1 was tested, and the “activity, negative = inhibition” value was -12%.
For O=C(Nc1ccccc1C(=O)N/N=C/c1ccco1)c1ccccc1, the Potency was 7.57 µM (active).
In the case of CC(C)(C)OC(=O)NCCC(=O)N/N=C/c1cccc2cccnc12, the “activity, negative = inhibition” value is reported as -3.55%.
With c1ccc(-c2noc(-c3cccc4ccccc34)n2)cc1 the Potency was 0.953 µM (active).
For O=C(CN1CCS(=O)(=O)CC1)N/N=C/c1cccc(C(F)(F)F)c1, the “activity, negative = inhibition” value was 5.95%.
COc1ccc(OC)c(/C=C(\C#N)c2nc(-c3ccc(F)cc3)cs2)c1 was tested, and the “activity, negative = inhibition” value was -25.1%.
With Cc1cc(C)n2nc(-c3ccc(F)cc3)cc2n1 the Potency was 1.51 µM (active).
With O=C(NNC(=O)c1nc(Cl)ccc1Cl)c1ccc(F)cc1 the “activity, negative = inhibition” value was -24.8%.
For Cc1sc(NC(=S)NC(=O)c2ccccc2)c(C#N)c1C, the Potency was 12 µM (active).
With Cn1nnnc1Sc1ncnc2scc(-c3cccc4ccccc34)c12 the “activity, negative = inhibition” value was -25.5%.
With O=C(NN/C(=N/S(=O)(=O)c1ccc(Cl)cc1)c1ccccc1)c1cccc(Cl)c1 the Potency was 3.01 µM (active).
c1coc(-c2ccnc(-n3cccc3)n2)c1 was tested, and the Potency was 15.1 µM (active).
COc1cc(/C=N/Nc2ccccn2)cc(OC)c1O was tested, and the Potency was 2.13 µM (active).
With O=C(NCc1ccccc1)c1c(Cl)nc(Cl)c(Cl)c1Cl the “activity, negative = inhibition” value was 2.71%.
For Cn1c(NCC2CCCCC2)nc2cc(-c3ccsc3)sc2c1=O, the “activity, negative = inhibition” value was -9.1%.
For O=C(COCc1cc(-c2cccs2)on1)Nc1cc(Cl)ccc1O, the “activity, negative = inhibition” value was -0.806%.
In the case of FC(F)(F)c1ccccc1Cc1c(-c2ccccc2)nc2c3ccccc3ccn12, the Potency is reported as 5.36 µM (active).
In the case of CCn1c(=N)n(CC(=O)c2ccco2)c2ccccc21, the “activity, negative = inhibition” value is reported as 5.63%.
With O=C(CSc1ncnc2sc3c(c12)CCCC3)c1ccco1 the Potency was 2.69 µM (active).
For CC(C)N(C(=O)COC(=O)c1ccccc1C(=O)c1ccc(Cl)c([N+](=O)[O-])c1)C(C)C, the “activity, negative = inhibition” value was 10.7%.
With O=C(c1ccco1)c1cn(CC(=O)N2CCCc3ccccc32)c2ccccc12 the “activity, negative = inhibition” value was -29.5%.
In the case of O=C(Nc1ccc(Br)c(C(F)(F)F)c1)c1ccccc1, the Potency is reported as 9.53 µM (active).
In the case of CS(=O)(=O)c1nc(S(=O)(=O)c2ccc(Cl)cc2)c(N2CCC3(CC2)OCCO3)s1, the “activity, negative = inhibition” value is reported as -1.6%.
For CC(=O)Nc1ccc(S(=O)(=O)c2ccnc3cc(Cl)ccc23)cc1, the “activity, negative = inhibition” value was -10.5%.
With CCOc1ccsc1C(=O)NNC(=O)c1ccco1 the “activity, negative = inhibition” value was 4.68%.
O/N=C/c1ccc2cccc(OCc3ccccc3)c2n1 was tested, and the “activity, negative = inhibition” value was -3.72%.
In the case of O=C(Nc1ncc2c(n1)-c1ccccc1CC2)c1cccs1, the Potency is reported as 10.7 µM (active).
Nc1c(C(=O)Nc2ccccc2Br)sc2nc(-c3cccs3)ccc12 was tested, and the Potency was 8.49 µM (active).
CN(N=Cc1ccccc1O)c1ccc2ccccc2n1 was tested, and the Potency was 0.849 µM (active).
NS(=O)(=O)c1ccc(O)c(NC(=O)c2ccc([N+](=O)[O-])o2)c1 was tested, and the Potency was 16.9 µM (active).
For O=C(Nc1ccccc1)c1cc([N+](=O)[O-])ccc1Cl, the “activity, negative = inhibition” value was 7.81%.
O=[N+]([O-])c1cnc(Nc2ccc(Cl)cn2)c([N+](=O)[O-])c1 was tested, and the “activity, negative = inhibition” value was 1.13%.
O=S(=O)(c1ccc(F)cc1)c1snnc1-c1ccccc1 was tested, and the “activity, negative = inhibition” value was -23.6%.
In the case of O=C(NN=Cc1cccc([N+](=O)[O-])c1)c1cccc2ccccc12, the “activity, negative = inhibition” value is reported as -21%.
For Cc1csc2c(=O)sc(NC(=O)c3ccc(F)cc3Cl)nc12, the “activity, negative = inhibition” value was 0.172%.
For CCC(CC)c1nnc(NC(=O)/C=C/c2ccco2)s1, the “activity, negative = inhibition” value was -1.49%.
In the case of CN1c2ccsc2/C(=N/Nc2ccccc2)CS1(=O)=O, the Potency is reported as 7.57 µM (active).
For COC(=O)c1ccc2nc(-c3ccco3)c(Cc3ccccc3)n2c1, the Potency was 3.38 µM (active).
COc1ccc([C@H]2Cc3cccc(O)c3C(=O)O2)cc1O was tested, and the “activity, negative = inhibition” value was 0.428%.
In the case of O=C(CSc1ccc(-c2ccco2)nn1)N1CCCCCC1, the Potency is reported as 16.9 µM (active).
COc1ccc(Cc2c(-c3ccccc3)nc3c4ccccc4ccn23)c(C)c1 was tested, and the Potency was 3.01 µM (active).
For CNC(=O)C1CCN(S(=O)(=O)c2c(C)noc2/C=C/c2ccccc2F)CC1, the “activity, negative = inhibition” value was 3.63%.
Nc1c(C(=O)C2CC2)sc2nc(-c3cccs3)cc(C(F)(F)F)c12 was tested, and the “activity, negative = inhibition” value was -23.9%.
In the case of O=C(CC(=O)c1ccccn1)c1ccccc1, the Potency is reported as 5.36 µM (active).
For Oc1ccccc1-n1nc2ccc3nonc3c2n1, the “activity, negative = inhibition” value was -0.935%.
For Cc1ccc(C(=O)OCc2c(C)noc2C)cc1NC(=O)c1ccco1, the “activity, negative = inhibition” value was 1.47%.
With O=C(Nc1nnc(-c2cccs2)s1)C1CC1 the “activity, negative = inhibition” value was -26.1%.
COC(=O)c1c(NC(=O)c2ccccc2)sc(C(N)=O)c1C was tested, and the “activity, negative = inhibition” value was -0.933%.
